# Assay outcomes from PubChem BioAssay.
# An excerpt weighted towards active compounds, which were near 19% of everything screened.
# ELG1 repair inh: ELG1-dependent DNA repair inhibition; HEK293T ELG1-luciferase reporter, luminescence, 16 h; DNA damage induced by 5-fluorouridine; Potency, µM (top dose mostly 46.1 µM), for the others: at the top dose activity change, negative = inhibition, usual class: inhibitors; 330,000 compounds, 2.3% hits; note: potency is the fitted concentration of half-maximal effect; nearly all actives have a fitted effect of over 55% in size
#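 HEK293T cells expressing luciferase-tagged ELG1 (2,000/well) received 5-Fluorouridine plus compound or DMSO for 16 hr at 37 °C. Luciferase was read by ONE-Glo luminescence after 30 min at room temperature.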
# DT40 TDP1 no CPT: qHTS for Inhibitors of human tyrosyl-DNA phosphodiesterase 1 (TDP1): qHTS in cells in absence of CPT | DT40 Tdp1-/- hTDP1 cells, no CPT, ATP luminescence, 48 h | Potency, µM (highest dose often 46.2 µM), for the others: at the highest dose activity change, negative = growth inhibition, hits mostly inhibitors | 420,000 compounds, 15% hits | AID 686978, 2013; note: potency is the fitted concentration of half-maximal effect; nearly all actives have a fitted effect of over 55% in size
#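 Chicken DT40 Tdp1-/- cells complemented with human TDP1, screened without camptothecin (DMSO vehicle only), 400 cells/well. Compounds pin-transferred, cells incubated at 37 °C for at least 48 hr. Growth read as ATP-dependent luminescence (CellTiter-Glo, 30 min at RT).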
# DT40 TDP1 CPT: growth inhibition of DT40 Tdp1-/-;hTDP1 cells with camptothecin (screen for TDP1 inhibitors); 420,000 compounds, 12% hits; Potency, µM (top dose mostly 46.2 µM), inactives show top-dose activity change, negative = growth inhibition, hits mostly inhibitors; chicken DT40 Tdp1-/-;hTDP1 cells + 20 nM CPT, ATP luminescence, 48 h; note: potency is the fitted concentration of half-maximal effect; nearly all actives have a fitted effect of over 55% in size
#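 Cell growth measured by CellTiter-Glo luminescence after a minimum 48 h, 37 C compound exposure with 20 nM CPT in Tdp1-knockout DT40 cells stably expressing hTDP1, seeded 400/well; qHTS titration format.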
# HT1080 IDH1KD tx: kills HT-1080 cells with IDH1 knockdown; 360,000 compounds, 2% hits; HT-1080 IDH1 knockdown viability, ATP luminescence, 48 h; AID 686971; Potency, µM (titrated, usually from 46.1 µM), inactives show top-dose activity, negative = toxicity, hits mostly cytotoxic;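 note: potency is the fitted concentration of half-maximal effect; 0% = DMSO wells and -100% = cell-free medium wells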
#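 After a 2 h attachment period, IDH1KD HT-1080 cells took pin-transferred compound for 48 h at 37 °C; ATP-based luminescence after 10 min room-temperature reagent incubation reported viability.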
# IL1B secr inh: inhibitors of inflammasome signaling (IL-1 beta secretion); THP-1 LPS/ATP IL-1B secretion, AlphaLISA, 16 h; active compounds read low; activity change, % at 57.5 µM; 360,000 compounds, 4.7% hits; AID 743279; in the data active = activity change below about -50%; inconclusive = mostly about -30% to -49%
#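 Secreted IL-1B measured by AlphaLISA bead assay after 16 h compound exposure of THP-1 cells; compounds (final up to 57.5 uM) added 1 h before LPS (250 ng/mL) and ATP (1.25 mM) stimulation; lower signal means less secretion.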
# HT1080-NT tox: kills 2HG-producing HT-1080-NT fibrosarcoma cells; HT-1080-NT fibrosarcoma viability, CellTiter-Glo ATP luminescence, 48 h; Potency, µM (series often up to 46.1 µM), inactives show top-dose activity, negative = less viability, hits mostly cytotoxic; 360,000 compounds, 1.6% hits;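 note: NT is the 2HG producing partner of a matched IDH1 knockdown line; potency is the fitted concentration of half-maximal effect; 0% = DMSO-treated cells and -100% = media-only wells without cells; nearly all actives have a fitted effect of over 55% in size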
#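 A 48-hour cytotoxicity screen used HT-1080-NT cells plated 2 hours before compound delivery. ATP-based CellTiter-Glo luminescence measured viability, normalized to DMSO and no-cell controls.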
# * hit, by the source's call; i = inactive; ? = inconclusive; / = not tested or not shown; [ ] = remark or other dose. Unless noted, calls come from the whole dose curve; as a rule, active = well fitted curve in the direction sought with a large enough effect; inconclusive = small, poorly fitted or top-dose-only effect, or another doubt; inactive = no such curve, though single readings can be large; an effect the other way counts as inactive or inconclusive. Unless noted, % is set by controls: 0 for no effect and ±100 for the full control effect.
SMILES,ELG1 repair inh,DT40 TDP1 no CPT,DT40 TDP1 CPT,HT1080 IDH1KD tx,IL1B secr inh,HT1080-NT tox
CCc1nn2c(N3CCOCC3)cc(C)nc2c1-c1ccc(F)cc1,0%,?,?,0%,-2,-1%
CCOc1ccc(N2C(=O)/C(=C/c3cc(OC)c(OC)c(OC)c3)N(CC(=O)OC)C2=S)cc1,?,18µM*,?,-23%,-90*,-27%
CSC(C(=O)c1cc2ccccc2o1)c1ccccc1 (stereo unspecified),?,?,-12%,5%,9,6%
CC(C)CCC1CC(CSC(=N)N)OC1=O (stereo unspecified),/,23µM*,?,-10%,-25,1%
Cc1ccc(C(=O)C(C)OC(=O)C2CCN(c3ccc(C(F)(F)F)cn3)CC2)cc1C (stereo unspecified),0%,?,?,-3%,15,0%
Cc1nc(Nc2ccccc2)[nH]c(=O)c1CCC(C)C,?,?,7.3µM*,8%,23,9%
Cc1ccc(C)c2[nH]c(=O)c(C(c3nnnn3Cc3ccccc3)N3CCc4ccccc4C3)cc12 (stereo unspecified),-22%,-11%,21µM*,-27%,-10,-29%
Cc1ccc(OCC(=O)Nc2cccc(C(=O)OCc3cc(=O)n4cc(C)sc4n3)c2)cc1,/,-29%,2%,/,/,/
C=CCSc1nc2sc3c(c2c(=O)n1CC)CCc1ccccc1-3,-24%,?,10µM*,13%,-17,15%
O=C(CSc1nc2ccccc2nc1Cc1ccc(Cl)cc1)N1CCN(c2ccccc2F)CC1,/,21µM*,16µM*,/,/,/
CC(C)OCCCNC(=O)c1cc2c(=O)n(C)c3ccccc3c2n1C,?,?,?,3%,?,0%
C/C(=N\NC(=O)c1nnn(-c2nonc2N)c1-c1ccc(Cl)c(Cl)c1)c1ccncc1,-17%,15%,-6%,?,14,-22%
CC(C)(C)c1ccc(C2CC2C(=O)N/N=C\c2cc3ccccc3nc2Cl)cc1 (stereo unspecified),-4%,16µM*,?,4%,8,9%
Cc1c(C(=O)Nc2cccc(-c3nc4ccccc4s3)c2)oc2ccccc12,/,18µM*,16µM*,/,/,/
COCCNc1nc(Nc2ccc(F)cc2)c2sccc2n1,/,12µM*,18µM*,17%,59,?
CN(CC(=O)Nc1cccc(F)c1)C(=O)c1ccc(-c2cccc(C(F)(F)F)c2)o1,0.29µM*,?,?,-23%,-21,-11%
Cn1c(N)c(C(=O)COc2ccc(C#N)cc2)c(=O)n(C)c1=O,11%,-26%,2%,23%,0,?
COC(=O)[C@@]1(C)CCC[C@@]2(C)c3ccc(O)c(C(C)C)c3CCC21 (stereo partly specified),/,10µM*,16µM*,/,/,/
COc1ccc(CCNC(=O)CN2C(=O)COc3ccc(C)cc32)cc1OC,/,-19%,-2%,/,/,/
CC12CCC(C(NC(=S)NN)C1=O)C2(C)C (stereo unspecified),/,?,-13%,22%,0,12%
Cc1cc2c(c(-c3cnccn3)c1)OC(CNC(=O)c1ccccc1C(F)(F)F)C2 (stereo unspecified),/,-10%,-3%,/,/,/
O=C(Nc1cccc([N+](=O)[O-])c1)c1cc2ccccc2cc1O,?,2.6µM*,4.1µM*,3.7µM*,?,3.7µM*
CC(C)(C)C1CCC(C(=O)OCC(=O)c2ccc[nH]2)CC1 (stereo unspecified),10%,-10%,-2%,-5%,0,1%
O=C1N(c2ccccc2)c2ccccc2[C@]12C[C@H](O)CO2,/,6%,10%,11%,-4,12%
CSc1ccccc1C(=O)Nc1ccc(C)c(C)c1,?,?,?,?,-9,-17%
SMILES,ELG1 repair inh,DT40 TDP1 no CPT,DT40 TDP1 CPT,HT1080 IDH1KD tx,IL1B secr inh,HT1080-NT tox
CN(C)/C=N/c1ncc(C(=O)c2ccc(-c3ccccc3)cc2)s1,?,?,-11%,-26%,-52*,-23%
Cc1ccc2c(c1C)C(=O)C(=O)N2,/,-27%,2%,9%,61,2%
CC1=C(C(=O)OCc2ccccc2)C(c2ccccc2OC(F)F)NC(=O)N1 (stereo unspecified),?,?,29µM*,?,-7,-11%
Oc1c(C(Nc2ccccn2)c2cccnc2)cc(Cl)c2cccnc12 (stereo unspecified),-12%,5.2µM*,4.6µM*,?,44,?
O=C(CN1C(=O)COc2ccc(S(=O)(=O)NC3CCCC3)cc21)NCc1ccc(Cl)cc1,/,?,-18%,/,/,/
COc1ccc2cc(C3CC(c4cccs4)=NN3S(C)(=O)=O)c(Cl)nc2c1 (stereo unspecified),?,?,16µM*,-2%,-17,-1%
CC(=O)C[C@@H](O)CC(=O)[C@@H]1OC(=O)[C@H](C)C/C=C\Cc2ccccc21,16%,-6%,-10%,-3%,-10,-21%
Cc1ccc(-n2nc3c(N4CCC(C(=O)NCc5ccccc5C)CC4)nnc(C)c3c2C)cc1,-7%,?,13µM*,8.2µM*,-92*,7.3µM*
CCCN(CCC)S(=O)(=O)c1ccc(C(=O)Nc2nc3c(s2)CCc2ccccc2-3)cc1,?,15µM*,16µM*,?,38,18µM*
CC(C)(C)OC(=O)N1CCC(CC2CC(c3cccc(Br)c3)=NO2)(C(=O)O)CC1 (stereo unspecified),-4%,-2%,-11%,-5%,26,-1%
COc1cccc(-c2cc3nc(-c4ccccc4)cc(N4CCC5(CC4)OCCO5)n3n2)c1,?,21µM*,?,5%[9.24 µM],?,?
CN1CCN(C(CNC(=O)C(=O)Nc2ccccc2)c2ccc3c(c2)OCO3)CC1 (stereo unspecified),/,-21%,0%,/,/,/
Cc1ccn2c(C(=O)NNC(=O)Nc3ccc(Cl)cc3)c(C)nc2c1,0%,1%,-8%,-1%,-8,-3%
CCCCn1nnnc1C(c1ccccc1)N1CCN(c2ccc(C)cc2)CC1 (stereo unspecified),/,18µM*,?,-25%,-27,-21%
CCCc1ccc2oc(C(=O)NCCc3nc(C(=O)OCC)cs3)c(C)c2c1,?,?,?,-15%,i,-19%
Cc1cc(C)cc(NC(=O)c2cccc(N3CCCS3(=O)=O)c2)c1,/,?,15µM*,/,/,/
